T cruzi growth-1 – T. cruzi intracellular proliferation inhibitors, primary screen, cell-based, beta-gal Tulahuen parasites, NIH3T3 host, luminescence. hit rate 5.9% among 77,000. inhibition, % at 8.34 µM. T. cruzi beta-gal in NIH3T3, GalScreen luminescence, 90 h;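 active = mean inhibition above about 93%, with at least 55% of replicates each passing it, limit read from the data, passing the limit was not always enough; inconclusive = only one of those two conditions holds; inactive = neither condition holds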
C diff HTS – C. difficile growth inhibitors, primary screen, HTS; Clostridium difficile clinical isolate growth, OD600, 24 h; hits give low values; growth activity, negative = inhibition, % at 16 µg/mL (by protocol); hit rate 0.25% among 86,000; AID 1259249, 2017;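 active = mean growth activity at or below -80% and every replicate also at or below -80%; inconclusive = mean at or below -80% but some replicate above -80%; inactive = mean growth activity above -80%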;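 also: 0% = DMSO wells and -100% = levofloxacin 16 µg/mL wells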
Pf Dd2 inh – P. falciparum Dd2 growth inhibitors, primary screen, SYBR Green fluorescence, single dose replicates; hit rate 2.3% among 94,000; activity change, % at 10 µM; 72 h; hits give low values; AID 1159554, 2015; in the data active = activity change below about -80%; inconclusive = no clear call, values can overlap the other calls
T cruzi growth-2 – T. cruzi intracellular proliferation inhibitors, confirmation, cell-based, NIH3T3 host, beta-gal parasite, luminescence, cherry-pick; inhibition, % at 8.35 µM; shares compounds with T cruzi growth-1; hit rate 72% among 5,600; T. cruzi beta-gal in NIH3T3, GalScreen luminescence, 90 h;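 active = mean replicate inhibition above about 95% and at least 55% of replicates individually reaching it, limit read from the data; inconclusive = only one of the two criteria is met; inactive = neither criterion is met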
T cruzi growth-3 – inhibitors of intracellular T. cruzi replication, confirmation, NIH3T3 host cells, beta-gal parasites, cherry-pick, set 2; shares compounds with T cruzi growth-1; inhibition, % at 2.09 µM; AID 651740, 2012; hit rate 21% among 5,600; T. cruzi beta-gal in NIH3T3, GalScreen luminescence, 90 h;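 active = mean inhibition above about 95%, with at least 55% of replicates also reaching it, limit read from the data; inconclusive = meets just one of the two conditions; inactive = meets neither condition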;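 also: plate controls were neutral control median for no effect and positive control median for full effect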
NIH3T3 tox – cytotoxicity in mouse NIH/3T3 fibroblasts, confirmation, cytotoxicity control for T. cruzi proliferation inhibitor project, cell-based, cherry-pick, single point; shares compounds with T cruzi growth-1; NIH/3T3 viability, CellTiter-Glo ATP luminescence, 90 h; cytotoxicity (signal decrease), % at 8.35 µM; hit rate 14% among 5,600; AID 651742, 2012;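 active = mean signal decrease across replicates above about 35% based on untreated-well scatter, with enough replicates individually passing, limit read from the data; inconclusive = no rule stated though some were filed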;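 also: 0% = median of neutral control wells and 100% = median of positive control wells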
NIH3T3 tox 2 – NIH/3T3 fibroblast cytotoxicity, confirmation, cytotoxicity control, cell-based, cherry-pick, single point, set 2; NIH/3T3 viability, CellTiter-Glo ATP luminescence, 90 h; inhibition, % at 24.9 µM; shares compounds with T cruzi growth-1; hit rate 56% among 5,600; AID 651744, 2012;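 active = mean loss of cell viability signal at or above a set limit, and enough replicates individually reaching it; inconclusive = meets only the mean limit or only the replicate share; inactive = meets neither condition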;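 also: 0% = median of neutral control wells and 100% = median of positive control wells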
* = called active by the depositor; ? = inconclusive; . = no result shown. A selection: hits, their analogues and other compounds. The true share with any hit is near 6.7%.

SMILES	T cruzi growth-1	C diff HTS	Pf Dd2 inh	T cruzi growth-2	T cruzi growth-3	NIH3T3 tox	NIH3T3 tox 2
CC(C)NC(=O)Nc1cccc2c1O[C@@H](CN(C)C(=O)Nc1ccc3c(c1)OCO3)[C@H](C)CN([C@H](C)CO)C2=O	39	.	13	.	.	.	.
C[C@H](CO)N1C[C@H](C)[C@@H](CN(C)Cc2cccc(F)c2)OCc2ccccc2-c2c(n(C)c3ccccc23)C1=O	.	22	-65	.	.	.	.
C[C@@H]1CN([C@H](C)CO)C(=O)Cc2cc(NC(=O)Cc3cn(C)c4ccccc34)ccc2O[C@@H]1CN(C)Cc1ccccc1	100*	-14	-24	104*	46	14	40*
C[C@@H]1CCCCO[C@H](CN(C)C(=O)NC2CCCCC2)[C@@H](C)CN([C@H](C)CO)C(=O)c2cc(NS(=O)(=O)c3ccccc3)ccc2O1	35	4	-26	.	.	.	.
COc1ccc2c3c(n(C)c2c1)[C@@H](CO)N(Cc1ccccc1F)CC31CN(C(=O)C2CCCC2)C1	.	8	-58	.	.	.	.
CC(C)C#Cc1ccc2c(c1)O[C@H](CN(C)Cc1ccncc1)[C@@H](C)CN([C@H](C)CO)S2(=O)=O	?	1	-68	99*	101*	57*	103*
COc1ccccc1C#Cc1ccc([C@H]2[C@H](CO)N3CCCCN(C(=O)C4CC4)C[C@@H]23)cc1	106*	-2	-19	109*	76	28	104*
CN1C(=O)c2cc(NC(=O)c3ccccc3F)ccc2OC[C@H]2O[C@H](CC(=O)NCc3ccc4c(c3)OCO4)CC[C@@H]21	37	42	-17	.	.	.	.
COC(=O)C[C@@H]1CC[C@@H]2[C@@H](COc3ccc(NC(=O)c4cc(F)cc(F)c4)cc3C(=O)N2C)O1	-13	-2	5	.	.	.	.
Cc1ccc(S(=O)(=O)N2CC[C@@H]3[C@@H](CO)N(C)c4ccc(-c5ccc(C#N)cc5)cc4[C@@H]32)cc1	-3	4	-20	.	.	.	.
N#C[C@H]1[C@H](c2ccccc2)[C@H](CO)N1C(=O)c1ccc2c(c1)OCO2	51	13	-74	.	.	.	.
C[C@H]1CN([C@@H](C)CO)C(=O)c2cc(C#CC(C)(C)O)cnc2O[C@H]1CN(C)Cc1ccccn1	.	1	13	.	.	.	.
COc1ccc(NC(=O)Nc2ccc3c(c2)C(=O)N([C@H](C)CO)C[C@@H](C)[C@@H](CN(C)Cc2ccccc2)OCCCC[C@@H](C)O3)cc1	103*	-6	-73	111*	83	8	53*
CCc1cnc(N2[C@@H](C#N)[C@@H](c3ccc(C#CC(C)C)cc3)[C@@H]2CO)s1	97*	-5	-4	101*	108*	26	74*
CCCNC(=O)Nc1ccc2c(c1)C(=O)N(C)C[C@@H](OC)[C@@H](C)CN(C(=O)C1CCOCC1)[C@H](C)CO2	-58	.	-16	.	.	.	.
C[C@H]1CN([C@@H](C)CO)C(=O)c2cccc(NC(=O)c3nc4ccccc4s3)c2O[C@@H]1CN(C)Cc1ccccc1	77	11	-61	.	.	.	.
CNC[C@@H]1OCCCC[C@@H](C)Oc2ccc(NC(=O)c3ccccc3)cc2C(=O)N([C@H](C)CO)C[C@@H]1C	84	5	1	.	.	.	.
CNC(=O)C[C@H]1CC[C@@H]2[C@H](COC[C@@H](O)CN2C(=O)Nc2ccc(Cl)c(Cl)c2)O1	20	0	-8	.	.	.	.
Cc1ccc(S(=O)(=O)Nc2ccc3c(c2)C(=O)N([C@@H](C)CO)C[C@H](C)[C@@H](CN(C)Cc2ccc(-c4ccccc4)cc2)O3)cc1	?	33	-3	103*	95	22	87*
C[C@@H]1CCCCO[C@H](CN(C)Cc2ccc(Cl)c(Cl)c2)[C@@H](C)CN([C@H](C)CO)C(=O)c2cc(NC(=O)Nc3cccc4ccccc34)ccc2O1	?	0	1	111*	75	-1	-12
C[C@H]1CN([C@@H](C)CO)S(=O)(=O)c2ccc(C#Cc3cccc(F)c3)cc2O[C@H]1CN(C)S(=O)(=O)c1cn(C)cn1	96*	2	-69	97*	47	25	29*
CC(=O)N1[C@H](CO)[C@H](c2ccc(C3=CCCC3)cc2)[C@@H]1CNC(=O)CC1CC1	.	-4	-1	.	.	.	.
CCC(=O)N[C@@H]1CC[C@@H](CCn2cc(-c3cccc(OC)c3)nn2)O[C@H]1CO	-11	2	-32	.	.	.	.
CO[C@@H]1CN(C)C(=O)c2ccc(NC(=O)c3nc4ccccc4s3)cc2OC[C@@H](C)N(Cc2cncnc2)C[C@H]1C	.	.	-66	.	.	.	.
CCNC(=O)C[C@@H]1CC[C@H]2[C@@H](COC[C@H](O)CN2C(=O)Nc2ccc(C(F)(F)F)cc2)O1	-22	67	3	.	.	.	.
SMILES	T cruzi growth-1	C diff HTS	Pf Dd2 inh	T cruzi growth-2	T cruzi growth-3	NIH3T3 tox	NIH3T3 tox 2
COc1ccc(NC(=O)N(C)C[C@H]2OCCCC[C@@H](C)Oc3ccc(NC(=O)Nc4ccc(F)cc4)cc3C(=O)N([C@H](C)CO)C[C@H]2C)cc1	100*	2	?	112*	40	-2	-5
COc1ccc(S(=O)(=O)N(C)C[C@@H]2Oc3c(NC(=O)c4nc5ccccc5s4)cccc3C(=O)N([C@H](C)CO)C[C@@H]2C)cc1	112*	3	-41	99*	111*	38*	51*
COc1ccc(NC(=O)N2CCCCN3[C@H](CO)[C@H](c4ccc(C#Cc5ccccn5)cc4)[C@@H]3C2)cc1	44	-6	?	.	.	.	.
O=C(Nc1cccc(F)c1)N1CCCCN2[C@H](CO)[C@H](c3ccc(C#CC4CC4)cc3)[C@H]2C1	102*	67	-51	98*	100*	122*	104*
CN1C[C@H]2[C@@H](c3ccccc31)[C@H](CO)N2C(=O)CN1CCOCC1	3	13	-5	.	.	.	.
CNC[C@H]1Oc2c(NC(=O)Nc3ccc(F)cc3)cccc2C(=O)N([C@H](C)CO)C[C@H]1C	.	1	7	.	.	.	.
CN1c2ccc(-c3cccc(F)c3)cc2[C@@H]2[C@@H](CCN2C(=O)C2CCOCC2)[C@H]1CO	59	-6	3	.	.	.	.
C[C@@H]1CCCCO[C@@H](CN(C)S(C)(=O)=O)[C@@H](C)CN([C@H](C)CO)C(=O)c2cc(NC(=O)Cc3ccccc3)ccc2O1	13	.	-1	.	.	.	.
